# Data from PubChem BioAssay (NCI).
# This is part of a sample that, as a whole, favours compounds with a hit. Of some 83,000 tested, about 20% had one in any assay.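 For each line, cells grew in 96-well plates with the test compound present at a single concentration for 48 hours.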 Values without a mark were called inactive. Calls of active or inactive are those of the source. How the source made its calls: active means growth percent below 10; inactive means the rest.
# Legend:
# Assay in all cases: NCI-60 one-dose screen, 48 h (100 = growth as untreated, 0 = no growth, -100 = all killed)
# T-47D breast = details: 10 µM
# BT-549 breast = details: 10 µM
# MDA-MB-435 melanoma = details: 10 µM
# SW-620 colon = details: 10 µM
# MCF7 breast = details: 10 µM unless noted
# HCC-2998 colon = details: 10 µM
# KM12 colon = details: 10 µM
# HCT-116 colon = details: 10 µM
SMILES,growth (T-47D breast),growth (BT-549 breast) [%],growth (MDA-MB-435 melanoma),growth (SW-620 colon),growth (MCF7 breast),growth (HCC-2998 colon) [%],growth (KM12 colon),growth (HCT-116 colon) [%]
CCN(CC)c1ccc2nc3ccc(=[N+](CC)CC)cc-3oc2c1,-2.86% (active),48,-14.7% (active),6.33% (active),-34.9% (active),40.3,4.22% (active),–
CN(C)c1ccc(CNC(C(=O)c2ccccc2)c2ccccc2)cc1 (configuration not stated),98.9%,98,107%,101%,107%,106,98.6%,–
CC[N+](C)(CC)CCO,93.4%,99.9,100%,100%,103%,102,110%,–
CC(=O)OC1CC2C(C)(C)OC3CC(=O)OCC32C2CCC3(C)C(=CCC3c3ccoc3)C12C (configuration not stated),88.3%,126,97.8%,112%,87.8%,80.7,98.9%,–
Cc1cc(C(C)(C)C)cc(C)c1Br,115%,104,110%,104%,103%,99.4,105%,–
COc1cc(C(N)=O)cc(OC)c1OC,110%,108,116%,109%,105%,105,107%,–
O=C(Nc1ccccc1)OCCc1ccccc1,104%,98.1,99%,106%,93.7%,99.7,111%,–
C/C(O)=C(\C=N\C(N)=S)C(=O)Nc1ccccc1,102%,108,110%,110%,102%,110,104%,–
O=C1c2ccccc2C(=O)c2c1ccc(C(=O)O)c2[N+](=O)[O-],105%,95.5,118%,102%,89.9%,106,101%,–
NC(CSC(c1ccccc1)(c1ccccc1)c1ccccc1)C(=O)O (configuration not stated),15.5%,47.4,-66.6% (active),–,2.58% (active),15.9,–,19.9
NC(=O)N/N=C\c1ccco1,107%,94.9,118%,107%,–,99.3,113%,101
CC(CC(=O)c1ccccc1)c1ccccc1 (configuration not stated),104%,107,99.8%,102%,105%,–,113%,–
O=[N+]([O-])c1ccc(Sc2ccncn2)c([N+](=O)[O-])c1,48.3%,74.9,8.62% (active),23%,–,90.5,76.2%,20.1
Clc1ccc(-c2n[nH]c3c2Cc2ccccc2-3)cc1Cl,29%,97.6,107%,111%,35.4%,92.2,102%,–
c1ncc2[nH]cnc2n1,94.5%,106,108%,96.7%,93.5%,93.7,105%,–
CC(C)OC(=O)c1cc(NC(=S)OC(C)C)ccc1Cl,58.3%,180,97%,91.4%,95.1%,160,59.5%,–
Cc1ccc(CCCC(=O)O)c(C)c1,95.2%,101,100%,99.7%,105%,118,107%,–
CCN(CC)CCNc1ccc(CO)c2sc3ccccc3c(=O)c12,48.3%,70,38.1%,29.5%,–,40.6,42.5%,23.7
CCN1C(=O)/C(=C/C=C/N(C)c2ccccc2)SC1=S,79.8%,80.5,93.9%,106%,88.6%,93.6,106%,–
N#CSc1cc(S(N)(=O)=O)ccc1N,104%,98.6,120%,107%,94.5%,–,107%,–
